# Hits are enriched below; roughly 19% of the tested compounds scored in any of these assays.
# TDP1 cell noCPT – qHTS for Inhibitors of human tyrosyl-DNA phosphodiesterase 1 (TDP1): qHTS in cells in absence of CPT; DT40 Tdp1-/- hTDP1 cells, no CPT, ATP luminescence, 48 h; Potency, µM (doses to about 46.2 µM), most hits filed as inhibitors; 420,000 tested, 15% active; AID 686978, 2013; also: nearly all actives have a fitted effect of over 55% in size
#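 DT40 Tdp1-/-;hTDP1 cells, no CPT (DMSO vehicle only), 400 cells/well; compounds pin-transferred; ≥48 hr, 37 °C; CellTiter-Glo 30 min RT dark, luminescence read.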
# HepG2 tox – kills HepG2 cells in TGF-b inhibitor counter-screen. HepG2 CAGA-GFP viability, ATP luminescence, 18 h. Potency, µM (highest dose often 46.1 µM), usual class: cytotoxic. 410,000 tested, 0.76% active
#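 CellTiter-Glo luminescence gave cytotoxicity after 18 hours at 37 degrees C. The cells were HepG2 CAGA-GFP in 1% FBS DMEM, stimulated with 500 pg/mL TGF-beta after compound addition. %Activity was normalised to no-cell wells (complete cell-killing) and DMSO (no toxicity), and curves were fitted and classified.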
# ASM inhibitor – human S-ASM enzyme inhibition. P17405. placental ASM, HMU-PC fluorogenic substrate, 60 min. Potency, µM (top dose mostly 57.5 µM), usual class: inhibitors. 340,000 tested, 0.006% active. AID 504937
# Target sequence (P17405 47-631 limits assumed): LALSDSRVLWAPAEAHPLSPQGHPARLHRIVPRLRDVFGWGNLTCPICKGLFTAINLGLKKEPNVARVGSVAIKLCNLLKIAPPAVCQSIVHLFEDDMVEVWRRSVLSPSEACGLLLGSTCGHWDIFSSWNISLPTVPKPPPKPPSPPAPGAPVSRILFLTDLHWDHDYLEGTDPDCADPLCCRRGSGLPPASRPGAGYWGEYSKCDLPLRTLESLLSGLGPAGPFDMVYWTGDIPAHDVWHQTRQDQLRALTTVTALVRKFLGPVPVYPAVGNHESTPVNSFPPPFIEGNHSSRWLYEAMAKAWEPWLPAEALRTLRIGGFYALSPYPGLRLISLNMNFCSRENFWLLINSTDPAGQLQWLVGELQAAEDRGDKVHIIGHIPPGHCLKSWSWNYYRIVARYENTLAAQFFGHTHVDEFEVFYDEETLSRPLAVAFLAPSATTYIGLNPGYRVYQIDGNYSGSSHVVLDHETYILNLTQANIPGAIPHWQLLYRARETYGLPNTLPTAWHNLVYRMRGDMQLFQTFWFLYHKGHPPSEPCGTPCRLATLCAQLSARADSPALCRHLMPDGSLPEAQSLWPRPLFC
#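 Fluorescence read-out (Ex 386 nm, Em 447 nm) after stopping the reaction at pH 10. Enzyme: ASM from human placenta; substrate HMU-PC0, 9 uM final; 60 min, 37 °C. Compound preincubation 10 min, ambient temperature.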
# TDP1 cell CPT – growth inhibition of DT40 Tdp1-/-;hTDP1 cells with camptothecin (screen for TDP1 inhibitors); chicken DT40 Tdp1-/-;hTDP1 cells + 20 nM CPT, ATP luminescence, 48 h; Potency, µM (highest dose often 46.2 µM), most hits filed as inhibitors; 420,000 tested, 12% active; AID 686979; also: nearly all actives have a fitted effect of over 55% in size
#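 Chicken DT40 Tdp1-/- cells stably complemented with human TDP1 were seeded at 400 cells/well in medium containing 20 nM camptothecin, exposed to pin-transferred compounds, and grown at 37 °C for at least 48 hr. Viability was read as ATP luminescence.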
# TGFb inhibitor – inhibitors of TGF-b signaling | Potency, µM (highest dose often 46.1 µM), most hits filed as inhibitors | HepG2 CAGA-GFP TGF-b/SMAD3 reporter, GFP fluorescence, 18 h; TGF-beta stimulated, 500 pg/mL final | 410,000 tested, 1.2% active | AID 588855; also: nearly all actives have a fitted effect of over 65% in size
#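 First, reporter cells (HEPG2 CAGA-GFP) rested 2 h at 37 degrees C. Next, compounds were pinned in and TGF-beta added to 500 pg/mL final. After 18 h, GFP was imaged per cell and summed per well.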
# IL-1B inflam inh – inflammasome signaling inhibition, IL-1 beta readout; THP-1 LPS/ATP IL-1B secretion, AlphaLISA, 16 h; active compounds read low; activity change, % at 57.5 µM; 360,000 tested, 4.7% active; in the data active = activity change below about -50%; inconclusive = mostly about -30% to -49%
#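 Secreted IL-1B measured by AlphaLISA bead assay after 16 h compound exposure of THP-1 cells; compounds (final up to 57.5 uM) added 1 h before LPS (250 ng/mL) and ATP (1.25 mM) stimulation; lower signal means less secretion.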
# A number is an active result; – = inactive; ? = inconclusive; · = no result given. Unless noted, calls follow the shape of the dose curve; as a rule, active = well fitted curve in the direction sought with a large enough effect; inconclusive = small, poorly fitted or top-dose-only effect, or another doubt; inactive = no such curve, though single readings can be large; an effect the other way counts as inactive or inconclusive.
SMILES,TDP1 cell noCPT,HepG2 tox,ASM inhibitor,TDP1 cell CPT,TGFb inhibitor,IL-1B inflam inh
CN(C)S(=O)(=O)c1cccc(-c2nn(-c3ccccc3)cc2/C=C(/C#N)C(=O)NCc2ccco2)c1,?,–,–,18.4µM,–,–
CC(C)(C)c1ccc(OCC(=O)NCC2(N3CCOCC3)CCCCC2)cc1,16µM,–,·,13µM,?,·
Cc1c(C(=O)N2CCCC2)sc2ncnc(NCCN(C)C)c12,–,·,·,–,·,·
Cc1ccc(C)c(NC(=O)N2CCC(CN3CCOCC3)CC2)c1,–,–,·,–,–,·
CCN(CC)S(=O)(=O)c1ccc(N2CCCCC2)c(C(=O)Nc2ccccc2N2CCOCC2)c1,9.2µM,–,–,10.3µM,–,–
O=C(Nc1ccccc1Cl)c1cc(C2CCCCN2C(=O)CCc2ccccc2)on1 (stereo unspecified),?,–,·,?,–,–
N=C1/C(=C\c2ccc(-c3ccc(C(=O)O)cc3)o2)C(=O)N=C2SC=C(c3ccccc3)N12,?,–,–,?,–,?
COc1ccc(N2CCN(C(=O)c3ccc(C)cc3)CC2)c([N+](=O)[O-])c1,?,–,–,?,–,–
CC1(C(=O)NS(=O)(=O)c2ccc(F)cc2F)CCN1C(=O)CC(c1ccccc1)c1ccccc1 (stereo unspecified),?,–,·,?,–,–
Cc1cc(C(=O)N2CCN(c3cccc(Cl)c3)CC2)c(C)o1,16.4µM,–,–,18.4µM,–,–
Cc1onc(-c2ccccc2)c1C(=O)OCC(=O)Nc1ccccc1Cl,18.4µM,–,·,?,–,–
COC(=O)C1=C(CCc2ccccc2)NC(=O)NC1c1ccc(Cl)cc1 (stereo unspecified),?,–,–,?,?,-52.1
CC1(C(=O)NS(=O)(=O)c2ccccc2)CCN1C(=O)Cc1cc(F)ccc1F (stereo unspecified),–,–,·,–,–,–
COc1ccc2c(CC(=O)Nc3ccc(C)cc3)coc2c1,–,–,·,?,–,·
COC(=O)Cc1c(C)c2ccc(OCC(=O)N3CCCC3)c(C)c2oc1=O,–,–,–,?,–,–
CC(C)(C)c1ccc(C(=O)NCCN2CCOCC2)cc1,–,–,–,–,–,–
Cc1ccc(NC(=O)c2ccc(CNS(=O)(=O)c3ccc4c(c3)C(C)(C)C(=O)N4C)cc2)cc1C,12µM,–,·,15µM,?,·
Cc1ccc(OCC(=O)Nc2ccc3nc(SCC(=O)N(C)c4ccccc4)sc3c2)cc1,15µM,–,·,?,–,·
CCCc1n(CC(O)COC2CCCCC2)c2ccccc2[n+]1C (stereo unspecified),3.66µM,–,–,7.31µM,–,–
Cc1ccc(Cn2c(C(=O)O)c(CNCCc3cccs3)c3ccc(C)cc32)cc1,–,–,·,?,?,·
Cc1ccccc1NC(=O)c1ccc(CNS(=O)(=O)c2ccc3c(c2)C(C)(C)C(=O)N3C)cc1,?,–,·,?,–,·
COc1ccc(OC)c(-c2nn(-c3ccccc3)cc2C(=O)NCC(c2ccco2)N2CCCC2)c1 (stereo unspecified),20.6µM,–,–,?,–,–
Cc1ccccc1-c1nn(-c2ccc(F)cc2F)cc1CNCC(C)O (stereo unspecified),?,–,–,–,–,–
COc1cc2c(cc1OC)C(C)N(CC(=O)Nc1ccc(C)c(S(=O)(=O)N3CCOCC3)c1)CC2 (stereo unspecified),16µM,–,–,?,–,–
O=C(/C=C/c1ccccc1)Nc1ccc(Br)cn1,2.31µM,–,–,2.31µM,–,–
CC(NC(=O)c1sc2ncccc2c1-n1cccc1)c1ccccc1 (stereo unspecified),23µM,–,·,?,–,·
Cc1ccsc1C(=O)N1CCCC(N2CCN(c3cccc(Cl)c3)CC2)C1 (stereo unspecified),?,–,–,?,–,–

# From PubChem BioAssay
